Structures are written as SMILES.

The source of these data is ChEMBL document CHEMBL3988442, “University of Dundee, Small-Polar-MMV Screening Library” (2021).

For the assay, the target named is Shiga toxin 2 (Escherichia coli O157:H7) (UniProt P09385+P09386). The assay can be described thus: E. coli 0.157:H7 Shiga Toxin SOP - stx2 screening assay. The assay is classed as functional. Further details: scale not given: direction of the effect not stated beside the values. Particulars: 30 µM.
With `CC(C)Cc1noc(CN2CCN(c3nccs3)CC2)n1`, the Percent Effect is 11.6%. Regarding `CC1CN(Cc2noc(C3CC3)n2)CCN1Cc1nccn1C` (centres undefined), the Percent Effect is -11.1%. `Cc1nn(C)c(C)c1NC(=O)CCn1ncc2c(C)cccc21`: the Percent Effect was -31.5%. Take `CSc1ccccc1CN1CCn2nc(CNC(C)=O)cc2C1`: the Percent Effect was -66.1%. As to `CCn1ccnc1CN(C)CC1CCCN1c1cccnn1` (centres undefined), the Percent Effect was -26.1%. For the compound `Cc1nc2c(c(NC3CC3)n1)CCN(C(=O)C(C)(C)O)CC2`, the Percent Effect was -3.14%. On to `CC(c1ccc(Cl)cc1)N1CCN(CCS(C)(=O)=O)CC1` (centres undefined), for which the Percent Effect came to 1.09%. As to `Cc1nc(C2CCCN(C(=O)c3cccc4c3OCO4)C2)no1` (centres undefined), the Percent Effect is -12.6%. Consider `Cn1cc(-c2nc(CN3CCN(CCO)CC3)cs2)cn1`, for which the Percent Effect was 22.1%. Take `CC(C)c1nc2n(n1)CC(NCc1nnc(C(C)C)o1)CC2` (centres undefined): the Percent Effect was determined as 19.6%. In the case of `CCc1ncc2c(n1)CN(Cc1nc(-c3ccsc3)no1)CC2` it was 13.8%. Turning to `Cc1noc(C)c1CN1CCN(Cc2ccncc2)c2ncccc2C1`, the Percent Effect turned out to be 8.32%.

Consider `CCn1ccnc1CN1CCN(CC(=O)NC(C)(C#N)C2CC2)CC1` (centres undefined), for which the Percent Effect stood at 27.2%. As for `c1cc(CNCc2ccnc(N3CCOCC3)c2)c2c(c1)OCCO2`, the Percent Effect was -11.8%. In the case of `CCc1nnc(CN2CCCC(c3cc(C(F)(F)F)[nH]n3)C2)o1` (centres undefined), the Percent Effect is -4.16%. As to `CCc1nc(C2CCCN2C(=O)c2cc(C3CC3)[nH]n2)no1` (centres undefined), the Percent Effect worked out at 8.24%. Turning to `COc1cccc(CCC2CCCN(C(=O)c3n[nH]c4c3CCC4)C2)c1` (centres undefined), the Percent Effect was -1.83%. As for `COc1ccc(CCN2CCc3c(nc(C4CC4)n3C)C2)cc1`, the Percent Effect is -51.7%.

For `Cc1cc(N2CCC(N(C)C(=O)c3ccccc3)CC2)nc(C)n1`, the Percent Effect is -9.61%. With `O=C(Nc1cccc(Cl)c1)c1nn(C2CCS(=O)(=O)C2)c2c1CCCC2` (centres undefined), the Percent Effect came out at 5.07%. Turning to `O=C(CCc1cc2n(n1)CCCN(C(=O)c1cccnc1)C2)NC1CC1`, the Percent Effect is -9.98%. `COCCN1CCC(CNC(=O)C2(c3cc(C)cc(C)c3)CCC2)C1` (centres undefined): the Percent Effect came out at 20.8%.

Turning to `CCCc1nc(CN2CCCC2Cn2cncn2)cs1` (centres undefined), the Percent Effect is -7.55%. Turning to `CCCNCc1cn(C)nc1-c1cccnc1`, the Percent Effect is -14.7%.

On to `Cc1nc(N2CCN(C(=O)c3ccccc3)CC2)c2c(n1)c(C)nn2C`, for which the Percent Effect is -31%.

For `Cc1cc(C)cc(OCCC(=O)N2CCCC(n3cncn3)C2)c1` (centres undefined), the Percent Effect worked out at 5.55%.

Regarding `Nc1nc2nc(C3CCCN(C(=O)c4cscn4)C3)ccc2s1` (centres undefined), the Percent Effect was -35.5%. As to `O=C(Cn1cc(C(=O)O)ccc1=O)Nc1ccc(F)cc1Cl`, the Percent Effect is -28.6%. Under `CCS(=O)(=O)CCn1ccc(NC(=O)CCc2cccc(C)c2)n1` stands -19.5%; under `Cc1nn(C)c(N(C)C)c1CNCC(O)COc1ccccc1` (centres undefined), -12%. Under `Fc1ccc(CN2CCO[C@H]3[C@H](OCCN4CCCC4)CC[C@@H]32)cc1` stands -20.2%; under `CN(C)CC(=O)N1Cc2nc(C(=O)NCc3ccncc3)oc2C1`, -45%.

In the case of `Cc1nnc2n1CCN(CCS(=O)(=O)c1ccccc1)C2`, the Percent Effect was -6.96%. `Cc1nc(Cn2nc(C3CCNCC3)n(Cc3ccccc3)c2=O)no1`: the Percent Effect was -3.49%. Consider `CCOC(=O)N1CCN(C(=O)CCn2ccc3c(OC)cccc32)CC1`, for which the Percent Effect is -14.3%. Take `CS(=O)(=O)N1CCC(Oc2ccc(C(=O)N3CCSCC3)cc2Cl)CC1`: the Percent Effect amounted to 11.9%. In the case of `CS(=O)(=O)N1CCN(CC(O)COc2ccc(F)cc2)CC1` (centres undefined) it was 26.7%; in that of `COCCN1C[C@@H]2CN(Cc3cccc(F)c3)CCC[C@]2(C(=O)O)C1`, -10.4%; in that of `Cc1nc(COC[C@@H]2CCC[C@@]23CNCCO3)cs1`, -7.74%.
